From PubChem BioAssay AID1159580 (chemical genetic matrix, 2015)
Values joined by “and” are separate entries in the source; they are usually repeats but may differ in a detail not shown here. Identical values can stand only once. Hit rate of the full screen: of about 5,500 compounds, about 2,000 (36%) were called active. Another 18% or so got no clear call; they are omitted. Cut-off read from the data, not from the text of the source: active = normalized growth mostly below about 0.91 (no sharp cut-off); inconclusive = no clear call, values can overlap the other calls; inactive = mostly above about 0.92. Some of the results follow.

Assay: chemical genetic growth profiling, strain panel (AID 1159580);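 note: tested at 20 µM; growth read once vehicle control cultures reached saturation at 30 °C; 1 = growth at the plate median or of vehicle wells; lower values mean less growth of the strain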
Conditions: S. cerevisiae deletion strains, growth OD

Measured: normalized growth

COC1=CC(C)[C@@H]2C[C@H]3OC(=O)C[C@H]4C(C)=C(OC)C(=O)C([C@@]34C)[C@@]2(C)C1=O (some centres undefined)
inactive: locus YAL021C, strain ccr4, active compounds read low 0.997 | locus YAL026C, strain drs2, active compounds read low 0.979 | locus YAL030W, strain snc1, active compounds read low 0.988 | locus YBL061C, strain skt5, active compounds read low 0.987 | locus YBR009C, strain hhf1, active compounds read low 0.962 | locus YBR021W, strain FUR4, active compounds read low 0.994 | locus YBR023C, strain chs3, active compounds read low 0.978 | locus YBR171W, strain sec66, active compounds read low 0.977 | locus YBR229C, strain ROT2, active compounds read low 1.01 | locus YBR231C, strain swc5, active compounds read low 0.988 | locus YBR279W, strain paf1, active compounds read low 0.985 | locus YCL011C, strain gbp2, active compounds read low 0.977 | locus YCL016C, strain dcc1, active compounds read low 0.981 | locus YCL029C, strain bik1, active compounds read low 1.02 | locus YCL061C, strain MRC1, active compounds read low 0.99 | locus YCL069W, strain vba3, active compounds read low 0.981 | locus YCR088W, strain abp1, active compounds read low 0.978 | locus YDL005C, strain med2, active compounds read low 0.975 | locus YDL035C, strain GPR1, active compounds read low 1.01 | locus YDL040C, strain nat1, active compounds read low 0.981 | locus YDL074C, strain BRE1, active compounds read low 1.03 | locus YDL101C, strain DUN1, active compounds read low 1.01 | locus YDL185W, strain tfp1, active compounds read low 1.02 | locus YDL192W, strain arf1, active compounds read low 1.02 | locus YDR001C, strain nth1, active compounds read low 0.976 | locus YDR069C, strain doa4, active compounds read low 0.984 | locus YDR101C, strain arx1, active compounds read low 1.02 | locus YDR137W, strain rgp1, active compounds read low 1 | locus YDR159W, strain sac3, active compounds read low 0.988 | locus YDR162C, strain NBP2, active compounds read low 1.03 | locus YDR195W, strain ref2 0.966 | locus YDR297W, strain sur2, active compounds read low 0.978 | locus YDR318W, strain mcm21, active compounds read low 1 | locus YDR334W, strain swr1, active compounds read low 0.971 | locus YDR335W, strain msn5, active compounds read low 0.986 | locus YDR388W, active compounds read low 1 | locus YDR392W, strain spt3, active compounds read low 0.88 | locus YDR502C, strain sam2, active compounds read low 1.01 | locus YEL003W, strain gim4, active compounds read low 0.975 | locus YEL037C, strain rad23, active compounds read low 0.972 | locus YEL061C, strain CIN8 (second series), active compounds read low 0.965 | locus YEL061C, strain CIN8, active compounds read low 1.01 | locus YER015W, strain faa2, active compounds read low 0.983 | locus YER016W, strain bim1, active compounds read low 0.973 | locus YER110C, active compounds read low 1.01 | locus YER111C, strain swi4, active compounds read low 0.972 | locus YER155C, strain BEM2 (second series), active compounds read low 0.978 | locus YER155C, strain BEM2, active compounds read low 1 | locus YER167W, strain BCK2, active compounds read low 1.01 | locus YFR010W, strain ubp6, active compounds read low 0.98 | locus YGL078C, strain dbp3, active compounds read low 1.02 | locus YGL086W, strain mad1, active compounds read low 1.02 | locus YGL167C, strain pmr1, active compounds read low 0.968 | locus YGL173C, strain kem1, active compounds read low 0.973 | locus YGL227W, strain vid30, active compounds read low 0.968 | locus YGL240W, strain doc1, active compounds read low 0.972 | locus YGL248W, strain PDE1, active compounds read low 1.03 | locus YGL253W, strain hxk2, active compounds read low 0.983 | locus YGR078C, strain PAC10, active compounds read low 1.04 | locus YGR135W, strain pre9, active compounds read low 1.02 | locus YGR229C, strain SMI1, active compounds read low 1.03 | locus YGR252W, strain gcn5, active compounds read low 1.04 | locus YHR013C, strain ard1, active compounds read low 0.926 | locus YHR027C, strain rpn1, active compounds read low 0.989 | locus YHR030C, strain SLT2, active compounds read low 1.01 and 1.04 | locus YHR079C, strain IRE1 (second series), active compounds read low 1.01 | locus YHR079C, strain IRE1, active compounds read low 1.01 | locus YHR094C, strain hxt1, active compounds read low 1.03 | locus YHR129C, strain ARP1, active compounds read low 1.01 | locus YHR142W, strain chs7, active compounds read low 0.981 | locus YHR200W, strain rpn10, active compounds read low 1.01 | locus YIL066C, strain RNR3, active compounds read low 1.02 | locus YIL073C, strain SPO22, active compounds read low 1.06 | locus YIL125W, strain kgd1, active compounds read low 1.01 | locus YIR030C, strain dcg1, active compounds read low 1.02 | locus YJL092W, strain hpr5, active compounds read low 0.975 | locus YJL095W, strain BCK1 (second series), active compounds read low 0.98 | locus YJL095W, strain BCK1, active compounds read low 1.05 and 1.02 | locus YJL115W, strain asf1, active compounds read low 0.978 | locus YJL129C, strain trk1, active compounds read low 0.971 | locus YJL134W, strain LCB3, active compounds read low 1.01 | locus YJL154C, strain vps35, active compounds read low 0.975 | locus YJL164C, strain tpk1, active compounds read low 0.989 | locus YJL166W, strain qcr8, active compounds read low 0.987 | locus YJL168C, strain set2, active compounds read low 1.01 | locus YJL187C, strain SWE1 (second series), active compounds read low 1.03 | locus YJL187C, strain SWE1, active compounds read low 0.993 | locus YJR043C, strain POL32, active compounds read low 1 | locus YJR066W, strain TOR1, active compounds read low 0.993
